Data as given in the supplement of paper PMC3334620.
Whole data set: some 33,000 sequences, median “E-score (-0.5 to 0.5)” near -0.056, cut for the highest 2% near 0.38. The sample holds the highest values, similar sequences and a random draw of the others, so the mix is not that of the screen.

biological target: Stb4 (UniProt P50104); assay: PBM E-score (8-mer binding enrichment) (E-score (-0.5 to 0.5)); higher = stronger / more preferred TF binding; conditions: protein concentration: 200 nM; construct: GST-DNA-binding domain
UniProt P50104, sequence (P50104 whole entry, the tested form may be a part): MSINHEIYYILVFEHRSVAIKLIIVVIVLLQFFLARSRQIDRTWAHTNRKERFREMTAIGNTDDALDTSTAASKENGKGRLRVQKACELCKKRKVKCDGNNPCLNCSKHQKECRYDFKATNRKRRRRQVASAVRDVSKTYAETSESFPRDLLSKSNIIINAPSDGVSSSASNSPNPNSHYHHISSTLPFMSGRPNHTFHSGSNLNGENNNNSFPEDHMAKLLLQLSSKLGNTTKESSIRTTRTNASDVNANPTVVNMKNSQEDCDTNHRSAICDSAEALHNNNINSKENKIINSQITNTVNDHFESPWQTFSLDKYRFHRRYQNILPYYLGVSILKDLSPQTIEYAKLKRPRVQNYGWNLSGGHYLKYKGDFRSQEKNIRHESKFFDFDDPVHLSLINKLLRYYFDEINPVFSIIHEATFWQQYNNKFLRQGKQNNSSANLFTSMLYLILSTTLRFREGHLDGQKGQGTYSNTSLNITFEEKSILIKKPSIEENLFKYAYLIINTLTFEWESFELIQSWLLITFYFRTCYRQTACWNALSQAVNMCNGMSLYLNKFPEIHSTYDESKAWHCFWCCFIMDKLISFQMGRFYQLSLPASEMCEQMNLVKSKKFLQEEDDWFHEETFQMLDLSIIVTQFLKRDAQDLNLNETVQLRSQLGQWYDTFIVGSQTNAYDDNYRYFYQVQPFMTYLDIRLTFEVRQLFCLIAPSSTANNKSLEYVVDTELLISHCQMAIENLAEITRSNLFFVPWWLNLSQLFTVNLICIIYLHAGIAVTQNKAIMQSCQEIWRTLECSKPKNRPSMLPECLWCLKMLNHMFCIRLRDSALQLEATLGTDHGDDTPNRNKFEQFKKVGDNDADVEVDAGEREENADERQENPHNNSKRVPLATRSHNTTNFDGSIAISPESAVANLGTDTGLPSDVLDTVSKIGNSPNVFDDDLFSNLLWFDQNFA
Procedure: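 Universal 'all 10-mer' protein binding microarrays (Agilent AMADID 015681) probed with GST-tagged S. cerevisiae TFs (full-length or DBD) made by in vitro transcription/translation (PURExpress), about 100-200 nM. Bound TF was detected with fluorescent anti-GST. Each ungapped 8-mer (which stands for itself and its reverse complement) is scored by the PBM enrichment score (E-score), a modified Wilcoxon-Mann-Whitney statistic from -0.5 to +0.5, computed with the Universal PBM Analysis Suite. Scale: above 0.35 generally sequence-specific binding.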

Row | Sequence | PBM E-score
1 | AGATCCGA | 0.477
2 | AGTGCGAC | 0.0915
3 | CTCGGCGC | 0.383
4 | CCCCGAAA | 0.34
5 | ACATTTCC | 0.141
6 | TGGGATAA | -0.182
7 | CCCGAATC | 0.397
8 | GTGACCAA | -0.203
9 | CCGACGCC | 0.343
10 | ACAGCTTC | 0.0141
11 | GCGAAGTA | -0.0361
12 | ATCTGACA | -0.0757
13 | CCTCGGAA | 0.484
14 | GGAGTATA | 0.235
15 | CTGAACCA | -0.197
16 | ACTGAATG | 0.0782
17 | GAACCGGC | 0.262
18 | CTCTCAGC | -0.362
19 | CAGAGGCC | -0.204
20 | ACGATTCT | -0.05
21 | GATTGAGA | -0.0336
22 | CCCGAAGC | 0.371

Row | Sequence | PBM E-score
23 | ACGATCAT | -0.174
24 | GCCTACCC | 0.0606
25 | AGCCTAGG | -0.0301
26 | TCCGAAAA | 0.441
27 | AGTTTCCC | 0.132
28 | GGGATAGA | -0.0799
29 | GTCAGGAC | -0.21
30 | ACGAGCTC | 0.0375
31 | AACGGAAT | 0.315
32 | TGCGAAAA | -0.0153
33 | GTGCGTCA | -0.101
34 | GCCGGAAC | 0.428
35 | ATCTCCGG | 0.345
36 | GTATCATA | -0.0852
37 | AATCTCGT | -0.0273
38 | GTACCCAA | -0.0334
39 | ACCCCGTC | 0.167
40 | CGTGCCGA | 0.405
41 | GCGAATCC | -0.0095
42 | CATCTCGC | -0.0526
43 | AATATCCC | 0.247
44 | AAATTCCG | 0.387

Row | Sequence | PBM E-score
45 | CGCGAAAG | -0.185
46 | CACGGCAA | 0.199
47 | AAATGGGG | -0.344
48 | ATGATTCG | 0.0336
49 | CCGGTATA | 0.214
50 | CTGGACGC | -0.278
51 | AGCTAAGA | -0.055
52 | ACGGATAA | 0.416
53 | GCTAAGCA | -0.217
54 | AGCTCGCG | -5e-05
55 | GTCGGAAA | 0.453
56 | AACTGTGC | -0.157
57 | CGGATAAC | 0.452
58 | GACGGATC | 0.265
59 | AGGATAAC | -0.159
60 | CCAGACGG | -0.0564
61 | GGGGACAA | 0.109
62 | CGAGTTGC | 0.0987
63 | CGTGGCAC | -0.178
64 | TGACGAAA | -0.207
65 | AGATCCGG | 0.366
66 | GCCCGAGC | 0.316

Row | Sequence | PBM E-score
67 | CTCCTCGA | -0.284
68 | GACGAGGC | -0.0506
69 | TGCGAGCA | -0.165
70 | AACCGGAA | 0.377
71 | CACGGGAC | 0.214
72 | GTCTAAAA | -0.0585
73 | CGTTCGGC | 0.368
74 | CCCGGGAC | 0.387
75 | ACGAGAGC | -0.151
76 | ACGATTGG | -0.176
77 | AGGTTCCA | 0.0324
78 | AGACGAAG | -0.0901
79 | ACGCTACC | 0.00891
80 | GCGAGATA | 0.026
81 | CCGGAATA | 0.347
82 | ATGTCGGA | 0.389
83 | CCCCGGGA | 0.307
84 | ACGAAGGC | -0.0627
85 | CTCCGACA | 0.227
86 | GCTCAACC | -0.206
87 | AACGACTA | -0.151
88 | CGGGTTTA | 0.389

Row | Sequence | PBM E-score
89 | CGCGAGCC | 0.143
90 | CCACTGGG | -0.231
91 | ATTCCGAG | 0.472
92 | TGGAACAA | -0.2
93 | CAGCTCGA | -0.144
94 | CCGGAAGA | 0.389
95 | GAGACGCA | 0.0275
96 | CTTCGGAA | 0.485
97 | GAATCCGA | 0.4
98 | AAATTCGG | 0.389
99 | AGACTATG | -0.17
100 | AAAAGAGC | -0.189
101 | CGGAGACG | 0.235
102 | TCGGGACA | 0.408
103 | CCTCCGGA | 0.307
104 | AACGGGTC | 0.156
105 | GCTGACGA | -0.346
106 | GAGGAATC | -0.07
107 | AGCGGATG | 0.275
108 | AGAGGATG | -0.0042
109 | CACTGTGA | -0.018
